From PubChem
Most compounds without a hit are left out; they make up all but 3.5% or so of the library.
TEAD-YAP block: TEAD-YAP interaction inhibition; HEK-TIYL cells, TEAD-Gal4/YAP UAS-luciferase luminescence; inhibition, % at 9.12 µM; 1.4% of 640,000 active; AID 1259422; in the data active means inhibition above about 32%;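 further: 0% = median of test compound wells and 100% = reference inhibitor wells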
FBW7 act: activators of human E3 ligase FBW7; Q969H0; AlphaScreen FBW7–phospho-cyclin E peptide binding, activator screen; normalized activity (activation), % at 26.1 µM; 0.13% of 650,000 active; AID 1259310; in the data active means normalized activity above about 1.9%;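 further: purified mutant Fbw7 with reduced substrate affinity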
GPR151 ag: activates the human receptor GPR151. Q8TDV0. PathHunter beta-arrestin GPR151 cells, luminescence. activation, % at 11.2 µM. 1% of 650,000 active; in the data active means activation above about 4.9%;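 further: 0% = median of compound wells and 100% = cells with positive control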
MITF inh: inhibitors of human MITF | O75030 | AID 1259374 | inhibition, % at 2.6 µM | 0.91% of 650,000 active | AlphaScreen MITF homodimerization, bead proximity signal; in the data active means inhibition above about 50%;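 further: 0% = vehicle wells with protein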
GPR151 confirm: human GPR151 activation, confirmation screen. shares compounds with GPR151 ag. GPR151 PathHunter beta-arrestin cells, luminescence, 90 min; % of EA-reagent control over plate median. activation, % at 11.2 µM. 6,700 tested, under 10 active;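 active means mean percent activation across replicates above the confirmation screen cutoff of 4.91%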
GPR119 ag: counter-screen for GPR151 activators: effect on human GPR119. 0.3% of 6,700 active. GPR119 PathHunter beta-arrestin cells, luminescence, 90 min; 0 = compound-well median, 100 = enzyme-acceptor control. activation, % at 11.2 µM. shares compounds with GPR151 ag;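 active means mean percent activation in the counterscreen above 29.09%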;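 further: counterscreen on off-target GPR119 to flag nonselective hits from the GPR151 activator screen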
Target sequence (Q8TDV5 whole entry, looked up): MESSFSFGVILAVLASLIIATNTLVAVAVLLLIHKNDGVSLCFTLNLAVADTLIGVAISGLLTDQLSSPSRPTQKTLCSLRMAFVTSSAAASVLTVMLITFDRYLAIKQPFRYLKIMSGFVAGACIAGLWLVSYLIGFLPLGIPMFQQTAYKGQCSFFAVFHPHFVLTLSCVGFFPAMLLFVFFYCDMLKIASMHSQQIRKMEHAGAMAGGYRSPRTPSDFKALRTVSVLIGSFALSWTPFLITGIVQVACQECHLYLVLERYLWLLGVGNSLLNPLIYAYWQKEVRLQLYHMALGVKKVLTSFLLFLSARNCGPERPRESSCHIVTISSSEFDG
Numbers without * were called inactive; · = not tested or not shown; ! = a repeat was not active.

SMILES	TEAD-YAP block	FBW7 act	GPR151 ag	MITF inh	GPR151 confirm	GPR119 ag
COC(=O)c1nc2n(n1)C(c1cccc(Br)c1)C1=C(CCCC1=O)N2 (configuration not stated)	14	0	0	6	·	·
CC(=O)Nc1cccc(N=Cc2c(O)n(-c3ccc(Cl)cc3)c(=O)[nH]c2=O)c1	-1	0	0	1	·	·
O=C1N[C@@H](CO)C(=O)N2CCN(C(=O)OCc3ccccc3)C[C@H]12	1	0	0	0	·	·
COc1cc(OC)c(NC(=O)Nc2noc3c2COc2ccccc2-3)cc1Cl	7	0	5.2*	3	1	-1
COC(=O)C1CCN(C(=O)/C(=C\c2ccccc2)c2ccccc2)CC1	0	0	1	-2	·	·
NNC(=O)CCCNS(=O)(=O)c1ccc([N+](=O)[O-])cc1	0	0	5.7*	0	1	6
O=C(O)c1ccc(NS(=O)(=O)/C=C/c2ccccc2)cc1	-1	0	7.0*	15	-1	-9
Cc1nc(N2CCCCC2)c2c(C)c(C(=O)N3CCOCC3)sc2n1	-2	0	1	-4	·	·
CN(C)CCN(C)C(=O)c1ccc(-c2cccc(O)c2)nc1N(C)C	7	0	0	-5	·	·
CCOC(=O)CSc1nc2nccnc2c(=O)n1Cc1ccccc1	1	0	5.0*	5	0	-1
COc1ccc(OC)c(/C=C2\NC(=O)N(Cc3ccc(Cl)cc3)C2=O)c1	6	1	7.9*	8	0	-5
CCOc1cc(/C=N/Nc2nc3c(c(=O)[nH]c(=O)n3C)n2CC(C)C)ccc1O	1	0	6.6*	4	1	5
COc1cc(C(N)=O)ccc1OCC(C)C	0	0	0	-2	·	·
O=c1[nH]c(SCc2ccc(F)cc2)nc2nc[nH]c12	-4	0	1	-2	·	·
O=C(Nc1ccccc1)c1ccc(Cl)c(S(=O)(=O)NCc2ccccc2)c1	13	0	8.2*	-2	-1	-13
O=C(N=C1N=C2C=CC(Cl)=CN2Cc2ccccc21)c1ccc(Cl)c([N+](=O)[O-])c1	-16	0	17*	-1	1	-6
CC(=O)Cn1c(=O)c2c(nc3n(-c4ccccc4)c(C)c(C)n23)n(C)c1=O	8	0	11*	11	0	4
COC(=O)C1=C(C)NC2=C(C(=O)CC(C)(C)C2)C1c1ccc(OCc2ccc(F)cc2)cc1 (configuration not stated)	1	0	-1	8	·	·
Cc1nn(-c2ccccc2)c(Cl)c1/C=N\O	-5	0	5.1*	-5	3	5
CCCCOC(=O)c1cccc(-c2ccc(/C=C3\C(=O)N(CCO)C(=O)C(C#N)=C3C)o2)c1	-23	0	8.9*	-5	0	-4
O=C(NCc1nc(-c2ccncc2)n[nH]1)c1ccc(Cl)cc1Cl	4	0	-1	5	·	·
O=C(c1ccc(NS(=O)(=O)c2ccccc2)cc1)N1CCCC1	-2	0	7.2*	-13	1	11
Cc1ccc(S(=O)(=O)N2N=C(c3ccc(Br)cc3)CC2c2cccc([N+](=O)[O-])c2)cc1 (configuration not stated)	-12	0	0	10	·	·
O=C(COc1ccc(Br)cc1)Nc1ccc(Cl)cn1	-40	0	11*	8	0	14
COc1cccc(N2CC(C(=O)N3CCN(CCn4nc(C)cc4C)CC3)CC2=O)c1 (configuration not stated)	5	0	8.1*	9	2	0
SMILES	TEAD-YAP block	FBW7 act	GPR151 ag	MITF inh	GPR151 confirm	GPR119 ag
FC(F)(F)c1ccc(Cn2cnc3c(NCc4nc5ccccc5[nH]4)nc(Nc4ccc5ncccc5c4)nc32)cc1	-6	1	0	5	·	·
C=CCc1ccccc1OCCN1CCCC1	8	0	0	26	·	·
Cc1csc(Sc2ccc([N+](=O)[O-])cc2C(=O)OC(C)C#N)n1 (configuration not stated)	2	0	5.3*	4	0	5
O=C1CC2(CCN(S(=O)(=O)c3ccc(Br)cc3)CC2)Oc2ccccc21	19	0	1	-15	·	·
CCC(C)NC(=O)CCNC(=O)c1cn(-c2cccc(OC)c2)c(=O)c2ccccc12 (configuration not stated)	6	0	2	-2	·	·
Cn1c(-c2ccccc2)cnc1NCc1ccc(F)cc1	-3	0	2	26	·	·
COC(=O)C1=C(C(=O)OC)[C@@H]2N(C)c3ccc(OC)cc3[C@@]23C[C@@H](C(=O)OC)N(C(=O)c2ccco2)C3=N1	·	0	6.1*	16	0	-3
